# Laboratory results reported in PubChem BioAssay (NCI).
# About 83,000 compounds went through this panel and 20% of them were active in at least one assay; those are over-represented in the sample as a whole.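 For each line, cells grew in 96-well plates with the test compound present at a single concentration for 48 hours.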 A number with no mark means an inactive call. The source made the active and inactive calls. The calls were made as follows: active = growth percent below 10; inactive = the rest.
# Columns and labels:
# Experiment in all cases: NCI-60 one-dose screen, 48 h (100 = growth as untreated, 0 = no growth, -100 = all killed)
# EKVX NSCLC = conditions: 10 µM unless noted
# SN12C renal = conditions: 10 µM unless noted
# TK-10 renal = conditions: 10 µM unless noted
# ACHN renal = conditions: 10 µM unless noted
# CAKI-1 renal = conditions: 10 µM unless noted
# A498 renal = conditions: 10 µM unless noted
# CCRF-CEM leukemia = conditions: 10 µM unless noted
# MOLT-4 leukemia = conditions: 10 µM unless noted
# SR leukemia = conditions: 10 µM unless noted
# RPMI-8226 leukemia = conditions: 10 µM unless noted
# OVCAR-8 ovarian = conditions: 10 µM unless noted
# OVCAR-5 ovarian = conditions: 10 µM unless noted
# OVCAR-4 ovarian = conditions: 10 µM unless noted
# SK-OV-3 ovarian = conditions: 10 µM unless noted
# IGROV1 ovarian = conditions: 10 µM unless noted
# OVCAR-3 ovarian = conditions: 10 µM unless noted
# HS 578T breast = conditions: 10 µM
# NCI/ADR-RES ovarian = conditions: 10 µM unless noted
# UO-31 renal = conditions: 10 µM unless noted
Structure (SMILES),growth (EKVX NSCLC),growth (SN12C renal),growth (TK-10 renal),growth (ACHN renal),growth (CAKI-1 renal),growth (A498 renal),growth (CCRF-CEM leukemia),growth (MOLT-4 leukemia),growth (SR leukemia),growth (RPMI-8226 leukemia),growth (OVCAR-8 ovarian),growth (OVCAR-5 ovarian),growth (OVCAR-4 ovarian),growth (SK-OV-3 ovarian),growth (IGROV1 ovarian),growth (OVCAR-3 ovarian),growth (HS 578T breast),growth (NCI/ADR-RES ovarian),growth (UO-31 renal)
COc1ccc2c(c1)N(CCO)C1=C(C(=O)OC1)C2c1cccc(Br)c1 (stereo unspecified),37.4%,27.3%,60%,28.4%,8.86% (active),-1.77% (active),11.7%,13.9%,17.8%,18.5%,14.6%,32.1%,52.6%,28.5%,11.2%,-51.6% (active),10.7%,10.7%,–
O=C1/C(=C\c2cccn2Cc2ccc(Cl)cc2)c2ccccc2N1c1c(Cl)cccc1Cl,62.2%,–,87.6%,65.7%,75%,98%,82.4%,–,75.3%,76.1%,85.2%,86.8%,40.2%,86.7%,63%,82.3%,97.2%,78.3%,63%
CCCCCc1c(C)[nH]c(/C=C2\N=C(c3ccc[nH]3)C=C2CC)c1C,-90.3% (active),-89.9% (active),-88.9% (active),-94.7% (active),–,-90.8% (active),-58.3% (active),-58.8% (active),–,-63.7% (active),-65.2% (active),-95.5% (active),-89.8% (active),-95.5% (active),-63.3% (active),-97.5% (active),-27.5% (active),-78.8% (active),–
CNC(=O)c1cc(Oc2ccc(NC(=O)c3[nH]c(SC)nc3-c3ccc(F)cc3)cc2)ccn1,63.7%,–,88.3%,39.8%,–,61.1%,85.3%,38.4%,63.1%,43.8%,69.1%,99.9%,60.8%,34.1%,55%,88.2%,75.7%,67.4%,60.5%
C=C1NC(=O)C(C(C)CC)NC(=O)C2CSCC(NC(=O)CCC(=O)O)C(=O)NC(Cc3ccccc3)C(=O)NC(C)C(=O)NC(CC(C)CC)C(=O)NC(C(=O)NC(Cc3ccccc3)C(=O)N3CCCC3C(=O)N2)C(C)OC(=O)C(CO)NC(=O)C(C(O)COC)N(C)C(=O)C(C(C)C)NC(=O)C(CC(C)CC)NC1=O (stereo unspecified),30.4% [6 µM],–,60.2% [6 µM],37.4% [6 µM],–,-11.8% [6 µM] (active),18.6% [6 µM],16.9% [6 µM],12.5% [6 µM],25.3% [6 µM],12.9% [6 µM],44.9% [6 µM],55.6% [6 µM],39% [6 µM],30.9% [6 µM],12.4% [6 µM],–,9.55% [6 µM] (active),57.4% [6 µM]
COc1cc(C2CC(c3cccc(Nc4ccnc5cc(Cl)ccc45)c3)=NN2c2ccccc2)cc(OC)c1OC (stereo unspecified),–,68.1%,75.4%,45%,8.35% (active),73.3%,57.1%,74.4%,52.7%,53.1%,69.6%,99.8%,124%,101%,76.4%,90.6%,63.6%,–,38%
NNC(=O)Cc1ccccc1,81.2%,–,111%,78.9%,–,97.2%,57.1%,79.9%,88.9%,88.4%,87.6%,77.1%,97.4%,78.4%,97.5%,96%,95.7%,72.2%,76.2%
Nc1nc2c(c3ncccc13)C(c1ccccc1)Cc1ncccc1-2 (stereo unspecified),78.8%,–,89.9%,84.4%,–,78.2%,72.3%,65.8%,40.7%,87.4%,93.5%,92.8%,94.1%,87.3%,63.3%,62.2%,87.2%,67.7%,61.1%
O=C(CCc1nc2sc3c(c2c(=O)[nH]1)CCC3)NCc1cn(-c2ccccc2)nc1-c1ccccc1,92%,–,89.4%,81.1%,92.5%,66.4%,61%,59.6%,-18% (active),90%,44.3%,86.2%,-48% (active),68.5%,93%,16.9%,48.4%,69.5%,98.5%
Nc1nc(N)c2c(n1)NC(c1sc(Cl)nc1Cl)CC(c1ccc3c(c1)OCO3)=N2 (stereo unspecified),–,35.2%,50.6%,45%,26.5%,-2.91% (active),11.1%,25.3%,17.1%,27.1%,40.5%,66.3%,86%,17.4%,34.2%,10.4%,10.8%,–,30.4%
CC(OC(=O)Nc1cccc(Cl)c1)C(=O)O (stereo unspecified),103%,–,102%,97.4%,–,23.2%,101%,–,–,–,95.3%,89.1%,98.6%,99.1%,104%,96.3%,96.4%,96.8%,90.7%
Cc1nc2ccc(Nc3nc(NCCN4CCOCC4)nc(Nc4ccc(F)cc4)n3)cc2n1Cc1ccccc1,–,61.8%,60.6%,52.2%,55.6%,-13.9% (active),29.5%,22.7%,0.147% (active),3.11% (active),50.2%,84.1%,98.1%,79%,69%,73.7%,40.6%,–,37.3%
Clc1ccc(Nc2ncnc3c2sc2ncccc23)cc1,–,20.5%,59.3%,14.7%,15.3%,18.7%,21.2%,15%,10.4%,38.2%,12.2%,58.2%,85.4%,28.6%,66.2%,56.6%,86.8%,19.1%,-13.8% (active)
Cc1cc(C)c2c(n1)sc1c(Nc3ccc(Cl)cc3Cl)ncnc12,–,13.5%,56.7%,11.7%,12.9%,15.6%,16.1%,11.6%,4.08% (active),28.4%,3.79% (active),57.5%,68%,22.2%,69.5%,57.3%,90.7%,17.9%,-8.56% (active)
CC(=O)N1N=C(c2ccc(C)cc2)CC1c1cn(-c2ccccc2)nc1-c1cccc(Nc2ccnc3cc(Cl)ccc23)c1 (stereo unspecified),–,46.2%,61.3%,81.2%,101%,82.2%,-19.7% (active),23.4%,-4.15% (active),-11% (active),–,133%,120%,114%,48.9%,84.7%,80.3%,–,77.1%
O=C1CC2(O)CSc3nc(=O)cc(n32)N1 (stereo unspecified),–,96.9%,106%,101%,92.5%,104%,101%,107%,102%,99%,107%,105%,121%,102%,109%,115%,121%,112%,82.7%
COc1ccc(C2=NN(C=O)C(c3ccc(OS(=O)(=O)c4ccc(C)cc4)c(OC)c3)C2)cc1 (stereo unspecified),–,76.9%,73.2%,69.1%,52.7%,39.6%,37.9%,40.7%,23.5%,40.3%,59.6%,–,40.5%,84.3%,79.1%,60.8%,60.1%,–,53.9%
COc1ccc(-c2nc(-c3ccccc3OCc3ccccc3OC)nc(C)c2C(C)=O)cc1,–,85.1%,103%,87%,73.3%,79.1%,73.1%,62.4%,78.8%,73%,86.9%,94.1%,94.9%,96.1%,89.7%,102%,72.8%,83.7%,64.3%
Clc1ccc(Nc2ncnc3c2sc2ncccc23)c(Cl)c1,–,20.4%,59.6%,9.32% (active),15.1%,26.7%,16.6%,8.22% (active),9.78% (active),30%,4.31% (active),59.5%,84.9%,25.5%,70.4%,55.5%,95.8%,15%,-11.7% (active)
CC(C)NC(=O)OCC#CCOC(=O)NC(C)C,–,102%,99.3%,108%,91.7%,104%,103%,101%,102%,103%,115%,–,121%,94.8%,90.6%,108%,115%,109%,79.8%
CCCCn1cnc(-c2cc(-c3ccccc3)cc(C(F)(F)F)c2)n1,–,98.2%,102%,106%,91.5%,70.9%,97.1%,88.8%,89.5%,98.2%,97.5%,113%,106%,105%,103%,103%,101%,103%,87.9%
COc1ccc(-c2nsc3c2NC(=O)CC3c2cccc(F)c2)cc1 (stereo unspecified),–,55.7%,51.6%,66.2%,38.5%,28.7%,49.5%,41.6%,15.4%,47.1%,60.4%,57%,92.1%,58.9%,57.2%,9.37% (active),79.1%,22.8%,70.5%
COC1=CC(c2ccc[nH]2)=N/C1=C\c1[nH]c(C)c(C(=O)CCCCCCCCC(=O)O[C@H]2CC[C@H]3C4CCc5cc(O)ccc5C4CC[C@]23C)c1C (stereo partly specified),–,39.6%,34.1%,24.3%,40.5%,-0.91% (active),11.5%,19.5%,-14.6% (active),33.2%,12.2%,52.1%,49.7%,49.2%,22.7%,13.7%,10.7%,68.3%,-13.3% (active)
Cc1nc2ccc(Nc3nc(N4CCOCC4)nc(N4CCN(C)CC4)n3)cc2n1Cc1ccccc1,–,113%,87.2%,94.7%,102%,40.6%,79.9%,–,24.9%,65.4%,93.6%,101%,112%,96.2%,98.2%,94.7%,69.3%,–,62.7%
CC(C)(C)c1ccc(Cn2c(-c3nonc3N)nc3ccccc32)cc1,–,73.6%,81.9%,77.3%,62.2%,80.1%,46.7%,62.6%,28.2%,61.9%,80.1%,99.2%,98.4%,61%,66.6%,69%,85.1%,75.8%,51.4%
O=C(/C=C/c1cn(-c2ccccc2)nc1-c1cccc(Nc2ccnc3cc(Cl)ccc23)c1)c1ccc2c(c1)OCO2,–,117%,123%,105%,100%,92.3%,17.2%,–,8.67% (active),59.2%,91.9%,106%,143%,113%,96.8%,117%,105%,–,84.8%
O=C(Nc1ccc2[nH]c3ccccc3c2c1)c1ccccc1Cl,–,61.3%,49.7%,70%,27.2%,44.7%,40.1%,33.4%,17.6%,67.5%,72.4%,82.4%,101%,50.5%,50.1%,50.9%,70.6%,18.8%,65.7%
NS(=O)(=O)c1ccc(N2N=C(c3ccc(Br)cc3)CC2c2cn(-c3ccccc3)nc2-c2ccc(Cl)cc2)cc1 (stereo unspecified),–,78.6%,112%,86.5%,89%,113%,70.8%,74.8%,72%,74%,90.6%,102%,93.7%,94.7%,93.8%,95.1%,100%,86.6%,58.3%
O=C(N=Nc1c(Cl)c(O)c2ccccc2c1O)C(=O)Nc1cccc(C(F)(F)F)c1,–,13.2%,116%,58.4%,54.6%,84.9%,6.57% (active),35.2%,32.2%,76.9%,83.6%,118%,66.9%,89.6%,39.3%,24.7%,83.8%,71%,38.7%
COC(=O)C(C)NC1=C(Cl)C(=O)C(NC(C)C(=O)OC)=C(Cl)C1=O (stereo unspecified),–,99.5%,121%,106%,103%,89.3%,96%,93.5%,92.9%,96.1%,94.2%,111%,78.6%,105%,120%,61.2%,113%,101%,89.8%
